The source of these data is PubChem BioAssay (NCI).

Values joined by “and” are separate entries in the source; they are usually repeats but may differ in a detail not shown here. Identical values can stand only once. This is part of a sample that, as a whole, favours compounds with a hit. Of some 83,000 tested, about 20% had one in any assay.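 For each line, cells grew in 96-well plates with the test compound present at a single concentration for 48 hours.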 Active and inactive are the calls of the source. The calls were made as follows: active = growth percent below 10; inactive = the rest.

Some test systems named below: HCT-15 colon; HT29 colon; SNB-75 CNS; SNB-19 CNS; U251 CNS; PC-3 prostate; SK-MEL-5 melanoma; UACC-62 melanoma; LOX IMVI melanoma; SK-MEL-28 melanoma; SK-MEL-2 melanoma; EKVX NSCLC; SN12C renal; UO-31 renal; TK-10 renal; ACHN renal; CAKI-1 renal; A498 renal; CCRF-CEM leukemia; MOLT-4 leukemia.
Common to all, as to experiment: NCI-60 one-dose screen, 48 h (100 = growth as untreated, 0 = no growth, -100 = all killed)
Holding throughout (details): 10 µM unless noted

Turning to `COc1ccc(/C=N/Nc2nc3ccccc3s2)cc1`, the growth with HCT-15 colon is 90.4% (inactive); in the test with HT29 colon, 92.3% (inactive); in the test on SNB-75 CNS, 80.5% (inactive); in the test on SNB-19 CNS, 99% (inactive); with U251 CNS, 85.9% (inactive); in the test on PC-3 prostate it was 81.2% (inactive). Moreover, the growth in the test with SK-MEL-5 melanoma is 91.6% (inactive); in the test on UACC-62 melanoma it was 83% (inactive); in the test with LOX IMVI melanoma it was 95.4% (inactive); in the test with SK-MEL-28 melanoma it was 99.2% (inactive); in the test with SK-MEL-2 melanoma it was 117% (inactive); in the test with EKVX NSCLC it was 67.4% (inactive). Moreover, the growth is 89% (inactive) with SN12C renal; 62.6% (inactive) in the test on UO-31 renal; 112% (inactive) in the test on TK-10 renal; 90.6% (inactive) in the test with ACHN renal; 79.9% (inactive) with CAKI-1 renal; 115% (inactive) in the test on A498 renal. Besides, the growth is 34.7% (inactive) in the test on CCRF-CEM leukemia and 85.8% (inactive) in the test on MOLT-4 leukemia.
`COCCNC(C)=O`: the growth was 100% (inactive) in the test on HCT-15 colon; 108% (inactive) with HT29 colon; 99.2% (inactive) in the test on SNB-75 CNS; 104% (inactive) in the test on SNB-19 CNS; 98.1% (inactive) in the test with U251 CNS; 101% (inactive) with PC-3 prostate. The growth in the test on SK-MEL-5 melanoma is 96.7% (inactive); in the test on UACC-62 melanoma it was 99.9% (inactive); with LOX IMVI melanoma, 105% (inactive); in the test on SK-MEL-28 melanoma, 112% (inactive); in the test on SK-MEL-2 melanoma, 105% (inactive); in the test with EKVX NSCLC, 105% (inactive). For the same compound, the growth is 97.7% (inactive) in the test with SN12C renal; 98.2% (inactive) in the test on UO-31 renal; 102% (inactive) in the test with TK-10 renal; 110% (inactive) in the test with ACHN renal; 98.5% (inactive) in the test on CAKI-1 renal; 89.6% (inactive) in the test with A498 renal. Further, the growth was 113% (inactive) in the test with CCRF-CEM leukemia and 119% (inactive) with MOLT-4 leukemia.
Regarding `CCOCCC(=O)O`, the growth is 108% (inactive) with HCT-15 colon; 104% (inactive) in the test with HT29 colon; 93.3% (inactive) with SNB-75 CNS; 109% (inactive) with SNB-19 CNS; 106% (inactive) with U251 CNS; 91.7% (inactive) in the test on PC-3 prostate. The growth is 96.1% (inactive) in the test on SK-MEL-5 melanoma; 102% (inactive) in the test on UACC-62 melanoma; 102% (inactive) with LOX IMVI melanoma; 109% (inactive) with SK-MEL-28 melanoma; 109% (inactive) in the test with SK-MEL-2 melanoma; 98.8% (inactive) in the test with EKVX NSCLC. Also, the growth is 103% (inactive) in the test on SN12C renal; 102% (inactive) with UO-31 renal; 103% (inactive) with TK-10 renal; 110% (inactive) with ACHN renal; 102% (inactive) in the test on CAKI-1 renal; 80.1% (inactive) with A498 renal. Also, the growth in the test with CCRF-CEM leukemia is 98.9% (inactive); in the test with MOLT-4 leukemia it was 116% (inactive).
In the case of `COC(=O)c1nc(=S)[nH]c(C(=O)OC)c1C(=O)c1ccc(OC)cc1`, the growth is 100% (inactive) in the test on HCT-15 colon; 106% (inactive) with HT29 colon; 101% (inactive) in the test with SNB-75 CNS; 101% (inactive) in the test with SNB-19 CNS; 108% (inactive) in the test on U251 CNS; 93% (inactive) in the test on PC-3 prostate. Moreover, the growth in the test with SK-MEL-5 melanoma was 97.3% (inactive); with UACC-62 melanoma, 95.9% (inactive); in the test with LOX IMVI melanoma, 94.8% (inactive); in the test on SK-MEL-28 melanoma it was 109% (inactive); with SK-MEL-2 melanoma, 104% (inactive); with EKVX NSCLC, 107% (inactive). Also, the growth with SN12C renal was 98.5% (inactive); in the test with UO-31 renal, 86.8% (inactive); in the test with TK-10 renal, 110% (inactive); in the test on ACHN renal, 105% (inactive); with CAKI-1 renal, 94.5% (inactive); in the test with A498 renal it was 116% (inactive). The growth in the test on CCRF-CEM leukemia is 101% (inactive); with MOLT-4 leukemia, 107% (inactive).
Take `N#Cc1c(N)nc2c(c(-c3ccc(Cl)cc3)nn2-c2ccccc2)c1C#N`: the growth with HCT-15 colon was 98.6% [100 µM] (inactive); in the test with HT29 colon, 106% [100 µM] (inactive); in the test on SNB-75 CNS, 104% [100 µM] (inactive); in the test on SNB-19 CNS, 99.6% [100 µM] (inactive); with U251 CNS, 92.8% [100 µM] (inactive); in the test with PC-3 prostate it was 98.6% [100 µM] (inactive). Further, the growth is 103% [100 µM] (inactive) with SK-MEL-5 melanoma; 97.9% [100 µM] (inactive) in the test with UACC-62 melanoma; 96.6% [100 µM] (inactive) with LOX IMVI melanoma; 114% [100 µM] (inactive) with SK-MEL-28 melanoma; 122% [100 µM] (inactive) in the test with SK-MEL-2 melanoma; 83% [100 µM] (inactive) in the test on EKVX NSCLC. Besides, the growth in the test on SN12C renal is 105% [100 µM] (inactive); in the test on UO-31 renal, 96.6% [100 µM] (inactive); in the test with TK-10 renal it was 128% [100 µM] (inactive); in the test with CAKI-1 renal, 108% [100 µM] (inactive); with A498 renal it was 113% [100 µM] (inactive); with CCRF-CEM leukemia it was 98.9% [100 µM] (inactive). Further, the growth in the test with MOLT-4 leukemia was 114% [100 µM] (inactive).
Turning to `Cc1cccc(Cl)c1N`, the growth was 109% (inactive) in the test with HCT-15 colon; 109% (inactive) in the test with HT29 colon; 100% (inactive) with SNB-75 CNS; 108% (inactive) with SNB-19 CNS; 108% (inactive) in the test with U251 CNS; 95.5% (inactive) in the test with PC-3 prostate. The growth with SK-MEL-5 melanoma was 110% (inactive); in the test on UACC-62 melanoma, 103% (inactive); in the test on LOX IMVI melanoma, 98.6% (inactive); in the test on SK-MEL-28 melanoma it was 106% (inactive); in the test on SK-MEL-2 melanoma, 121% (inactive); with EKVX NSCLC it was 122% (inactive). In addition, the growth was 112% (inactive) in the test with SN12C renal; 103% (inactive) with UO-31 renal; 111% (inactive) in the test on TK-10 renal; 92.8% (inactive) in the test on CAKI-1 renal; 107% (inactive) in the test with A498 renal; 128% (inactive) in the test with CCRF-CEM leukemia. The growth with MOLT-4 leukemia is 100% (inactive).
Regarding `COc1cc(NCCCCCCCNC(C)C)c2nccc(C)c2c1`, the growth in the test on HCT-15 colon is 89.2% (inactive) and 58.5% (inactive); in the test on HT29 colon, 53.7% (inactive) and 14.2% (inactive); in the test on SNB-75 CNS, 74.4% (inactive) and 61.1% (inactive); in the test on SNB-19 CNS, 90.9% (inactive) and 74.2% (inactive); with U251 CNS it was 80.8% (inactive) and 61.3% (inactive); in the test with PC-3 prostate, 58.1% (inactive) and 75.9% (inactive). In addition, the growth with SK-MEL-5 melanoma is 84.3% (inactive) and 64.8% (inactive); with UACC-62 melanoma it was 88.2% (inactive) and 3.49% (active); with LOX IMVI melanoma it was 92.5% (inactive) and 54.7% (inactive); in the test with SK-MEL-28 melanoma, 105% (inactive) and 91.4% (inactive); with SK-MEL-2 melanoma, 103% (inactive) and 126% (inactive); in the test with EKVX NSCLC, 82.9% (inactive) and 50.6% (inactive). Further, the growth with SN12C renal was 78% (inactive) and 61.7% (inactive); in the test with UO-31 renal, 38.4% (inactive) and 47.1% (inactive); in the test with TK-10 renal it was 90.3% (inactive) and 67.6% (inactive); with CAKI-1 renal, 87.7% (inactive) and 45.5% (inactive); with A498 renal, 80.5% (inactive) and 49.2% (inactive); in the test on CCRF-CEM leukemia it was 92.7% (inactive). In addition, the growth in the test on MOLT-4 leukemia was 80% (inactive).
